Measured values published in PubChem BioAssay (NCATS).
Inconclusive results are not listed. Active and inactive are the calls of the source. Calls follow the shape of the dose curve; as a rule, active = well fitted inhibition curve with a large enough effect; inconclusive = small, poorly fitted or top-dose-only effect; inactive = no such curve, though single readings can be large or run the other way. Where a SMILES comes first, the peptide text is derived from it. The star is where a group is joined. βNA = c1ccc2cc(N*)ccc2c1; Cbz = O=C(OCc1ccccc1)*

Tested on: Zika virus NS2B-NS3 protease (unlinked complex)
Test: Primary screen GU Rhodamine qHTS for Zika virus inhibitors: Unlinked NS2B-NS3 protease assay (AID 1347159); also: nearly all actives have a fitted effect of over 60% in size
Details: Recombinant ZIKV NS2B-NS3 protease, Rhodamine110 substrate fluorescence; series mostly up to 107 µM; activity change, negative = inhibition: at the top concentration
From the text: Avindra Nath, Ph.D., National Institute of Neurological Disorders and Stroke (NINDS), Bethesda, MD
Radhakrishnan Padmanabhan, Ph.D., Georgetown University (GU), Washington D.C.
Zika Virus causes congenital defects, including microcephaly and is associated with Guillain-Barre syndrome, eningoencephalitis and myelitis in infected adult. […] Using a target-based approach, we hope to establish a screening paradigm to uncover novel, cell-active NS2B-NS3 protease (Zika Virus) specific inhibitors from NCATS' collection of small molecules using qHTS.
Four assay panel was created to identify potential Zika Virus inhibitors. Namely, (1) GU unlinked NS2B-NS3 AMC tagged protease qHTS, (2) GU unlinked NS2B-NS3 Rhodamine tagged protease qHTS, (3) NINDS linked NS2B-NS3 AMC tagged protease qHTS, (4) NINDS linked NS2B-NS3 Rhodamine tagged protease qHTS. Active compounds were re-acquired and re-screened to confirm inhibition. Inhibitors were further screened against various confirmatory and counterscreens in dose response format.
Early Translation Branch (ETB)
National Center for Advancing Translational Sciences (NCATS), Rockville, MD
National Institute of Health (NIH), Bethesda, Maryland
Padmanabhan lab provided the NS2B hydrophilic domain and NS3 protease domain in a noncovalent complex used for the unlinked assay. Control compound aprotinin is obtained from Thermo Scientific (#78432; Waltham, Massachusetts). Rhodamine110 substrate ([N-Cbz]-Nle-Lys-Arg-Arg-Rhod110-Arg-Arg-Lys-Nle-[N-Cbz]) was purchased from either Genscript or Bachem.
1536-well Protease (Rhodamine110 Substrate) Assay:
Briefly, 3 microL of enzyme (25 nM final concentration), in assay buffer (10 mM Tris-HCl pH 8.0 with 0.01% Tween 20) were dispensed into a 1,536-well solid-bottom black plate (Greiner Bio One, Monroe, NC). Twenty-three nL of compounds (final concentration range 7.28 nM to 114 microM) or control Aprotinin (final concentration range 3.47 nM to 114 microM) were transferred via Wako Pin-tool (Wako Automation, Richmond, VA). Samples were incubated (room temperature, protected from light) for 15 minutes followed by a 1 microL Rhodamine110 substrate addition (1.5 microM final concentration). Plates were then immediately read on a ViewLux High-throughput CCD imager (PerkinElmer, Waltham, MA) equipped with FITC fluorescence optics (480(20) nm excitation, 540(25) nm emission), then incubated (room temperature, protected from light) for 15 minutes (~15% conversion). The change in fluorescence intensity over the 15-minute reaction period was normalized against no-inhibitor and no-enzyme controls and the resulting percent inhibition data were fitted to a 4-parameter Hill equation. Aprotinin was used as intraplate control.
% is scaled to controls: 0 for no effect and ±100 for the full control effect; potency is read from the fitted curve at half-maximal effect.

Row | Compound | activity change, negative = inhibition | Potency
1 | CC1(C)C(=O)CCC2(C)C1C(O)C=C1COC(=O)C12O (stereo not given) | 9.26% (inactive) | –
2 | CC1=C2C[C@@]3(C)[C@@H](CCC[C@@H]3C)C[C@@]2(O)OC1=O | -12.7% (inactive) | –
3 | C=C1CCC2[C@](C)(CCC[C@]2(C)C(=O)O)[C@H]1CC/C(C)=C/C(=O)OC (stereo not given in full) | – | 12.6 µM (active)
4 | CC(=O)N[C@H]1[C@H](O[C@H]2CC[C@]3(C)C4CC=C5[C@@H]6CC(C)(C)CC[C@]6(C(=O)O)[C@H](O)C[C@@]5(C)[C@]4(C)CC[C@H]3C2(C)C)O[C@H](CO)[C@@H](O)[C@@H]1O (stereo not given in full) | 12.8% [at 32.5 µM] (inactive) | –
5 | C=C1CC2C3(C)C(O)CC(=O)C(C)(C)C3C(O)C(OC(C)=O)C2(C)C2C(=O)OC(C)(C(=O)OC)C(=O)C12C (stereo not given) | 58.4% [at 57.1 µM] (inactive) | –
6 | CC(C)CC(NC(=O)OCc1ccccc1)C(=O)NC(CC(C)C)C(=O)NC(CCC(=O)O)C(=O)Nc1ccc2ccccc2c1 (stereo not drawn) (Cbz-Leu-Leu-Glu-βNA; configuration not given here) | – | 11.2 µM (active)
7 | C=C1CC[C@]2(C(=O)O[C@@H]3O[C@H](CO)[C@@H](O)[C@H](O)[C@H]3O)CC[C@]3(C)C(=CCC4[C@@]5(C)C[C@H](O)[C@@H](O[C@@H]6O[C@H](C(=O)O)[C@@H](O)[C@H](O)[C@H]6O)[C@](C)(C=O)C5CC[C@]43C)C2C1 (stereo not given in full) | 11.7% [at 32.5 µM] (inactive) | –
8 | CC1(C)C[C@H]2C=C(C=O)[C@]3(C(=O)O)C[C@]3(C)[C@H]2C1 | – | 22.4 µM (active)
9 | C=C1[C@@H]2CC[C@@]3(C)[C@H](c4ccoc4)OC(=O)C[C@]13O[C@H]1CC(=O)C(C)(C)[C@H](C(O)C(=O)OC)[C@]12C (stereo not given in full) | 13.9% [at 57.1 µM] (inactive) | –
10 | COc1cc2c(c(OC)c1O)C(c1ccc(O)cc1)C1C(=O)OC3C(COC(=O)C1=C2)OC(CO)(OC1OC(COC(=O)/C=C/c2ccc(OC4OC(C)C(O)C(O)C4O)cc2)C(O)C(O)C1O)C3O (stereo not given) | 33.8% [at 32.5 µM] (inactive) | –
11 | Cc1occc1C(=O)n1ccnc1 | 2.43% (inactive) | –
12 | COc1cc(C(C)=O)ccc1O[C@@H]1O[C@H](CO)[C@@H](O)[C@H](O)[C@H]1O | 0.153% (inactive) | –
13 | C/C=C/C=C/C=C/C(=O)OC1C=C2C(O)OC(=O)[C@]2(O)[C@@]2(C)CCCC(C)(C)[C@H]12 (stereo not given in full) | – | 6.31 µM (active)
14 | C[C@H]1CC[C@@]2(OC1)O[C@H]1CC3C4CC[C@H]5C[C@@H](O[C@@H]6O[C@H](CO)[C@H](O[C@@H]7O[C@H](CO)[C@@H](O)[C@H](O[C@@H]8OC[C@@H](O)[C@H](O)[C@H]8O)[C@H]7O[C@@H]7O[C@H](CO)[C@@H](O)[C@H](O)[C@H]7O)[C@H](O)[C@H]6O)[C@H](O)C[C@]5(C)C4=CC(=O)[C@]3(C)[C@H]1[C@@H]2C (stereo not given in full) | 4.86% [at 32.5 µM] (inactive) | –
15 | COc1cccc(OC)c1-c1cc(C(=O)N[C@@H](CC(C)C)C(=O)O)nn1-c1ccnc2cc(Cl)ccc12 | – | 22.4 µM (active)
16 | CC(C)C1(O)C=C2C(=O)CC3C(C)(C(=O)O)CCCC3(C)C2CC1 (stereo not given) | 5.15% (inactive) | –
17 | CC(C)(O)/C=C/C(=O)[C@](C)(O)[C@H]1[C@H](O)C[C@@]2(C)[C@@H]3CC=C4[C@@H](C=C(O[C@@H]5O[C@H](CO)[C@@H](O)[C@H](O)[C@H]5O)C(=O)C4(C)C)[C@]3(C)C(=O)C[C@]12C | -15.4% [at 32.5 µM] (inactive) | –
18 | COC1CC(O[C@H]2CC[C@@]3(C)C(=CC[C@]4(O)C3[C@H](O)[C@@H](O)[C@]3(C)[C@@H]([C@H](C)O)CC[C@@]34O)C2)OC(C)C1OC1CC(OC)C(OC2CC(OC)C(OC3OC(C)C(OC4OC(CO)C(O)C(O)C4O)C(OC)C3O)C(C)O2)C(C)O1 (stereo not given in full) | 22.8% [at 32.5 µM] (inactive) | –
19 | CC/C=C/C(O)C(O)C1=C(C)C(=O)C2(O1)C(=O)NC(OC)(C(=O)c1ccccc1)C2O (stereo not given) | -4.28% [at 57.1 µM] (inactive) | –
20 | COC(=O)C1=COC(O[C@@H]2O[C@H](CO)[C@@H](O)[C@H](O)[C@H]2O)/C(=C\COC(=O)/C=C/c2ccccc2)C1CC(=O)OCCc1ccc(O)cc1 (stereo not given in full) | -4.59% [at 32.5 µM] (inactive) | –

Row | Compound | activity change, negative = inhibition | Potency
21 | COc1cc(/C=C/C(=O)O[C@@H]2C[C@](O)(C(=O)O)C[C@@H](O)[C@H]2O)ccc1O | -15.3% (inactive) | –
22 | Nc1nc(COC(=O)c2ccc([N+](=O)[O-])cc2)nc(Nc2ccccc2)n1 | 24% (inactive) | –
23 | C[C@@]1(C(=O)O)CCC[C@@]2(C)C3=CC[C@H]4C[C@@]3(CC[C@H]12)CC4(O)CO (stereo not given in full) | 2% (inactive) | –
24 | Cc1c(Cc2ccc3ccccc3n2)c2cc(F)ccc2n1CC(=O)O | – | 35.5 µM (active)
25 | COC(=O)C1=CO[C@@H](O[C@@H]2O[C@H](CO)[C@@H](O)[C@H](O)[C@H]2O)[C@H]2[C@@H]1[C@H](O)C[C@]2(C)O | 13.3% [at 57.1 µM] (inactive) | –
26 | C=CCc1ccc(O[C@@H]2O[C@H](CO)[C@@H](O)[C@H](O)[C@H]2O)c(O[C@@H]2O[C@H](CO)[C@@H](O)[C@H](O)[C@H]2O)c1 | 7.63% [at 57.1 µM] (inactive) | –
27 | O=C(O)c1ccnc2cc(-c3nc4ccccc4n3CCN3CCCCC3)sc12 | 22.5% (inactive) | –
28 | CC(NC(=O)[C@H](Cc1ccccc1)NC(=O)OCc1ccccc1)C(=O)CF (stereo not given in full) | -19.8% (inactive) | –
29 | C[C@@H]1C[C@@H](O)[C@@]23CO[C@]2(CO)CCC[C@@H]3[C@@]12C[C@@H](c1ccoc1)OC2=O | -10.6% (inactive) | –
30 | C/C=C(\C)C(=O)OC[C@H]1O[C@@H](O[C@H]2[C@@H](O[C@H]3O[C@H](COC(=O)/C(C)=C/C)[C@@H](O)[C@H](O)[C@H]3O[C@@H]3O[C@H](COC(=O)/C(C)=C/C)[C@@H](O)[C@H](OC(=O)/C(C)=C/C)[C@H]3O)O[C@H](COC(=O)/C(C)=C/C)[C@@H](O)[C@@H]2O)[C@H](O)[C@@H](O)[C@@H]1O | 11.3% [at 32.5 µM] (inactive) | –
31 | CC/C=C/C=C/C1(C)OC(CC(CO)OC)=CC1=O (stereo not given) | 4.81% (inactive) | –
32 | CC1(C)CC[C@]2(C(=O)O[C@@H]3O[C@H](CO)[C@@H](O)[C@H](O)[C@H]3O)[C@H](O)C[C@]3(C)C(=CCC4[C@@]5(C)CC[C@H](O[C@@H]6OC[C@@H](O)[C@H](O)[C@H]6O)[C@@](C)(C(=O)O)C5CC[C@]43C)[C@@H]2C1 (stereo not given in full) | 9.97% [at 32.5 µM] (inactive) | –
33 | CC(=O)C1CCC(=O)N1Cc1ccccc1 (stereo not given) | 1.6% (inactive) | –
34 | CC(O)C1CCC2C3CCC4CC(OC5OC(C(=O)O)C(O)C(O)C5O)CCC4(C)C3CCC12C (stereo not given) | 0% (inactive) | –
35 | CCN1CCN(C(=O)N[C@@H](C(=O)N[C@@H]2C(=O)N3[C@@H]2SC(C)(C)[C@@H]3C(=O)O)c2ccccc2)C(=O)C1=O | 7.84% (inactive) | –
36 | C=C(CCO[C@@H]1O[C@H](CO)[C@@H](O)[C@H](O)[C@H]1O)C(=O)O | 37.4% (inactive) | –
37 | O=C(Cc1ccccc1)OC[C@H]1O[C@H](O[C@H]2O[C@H](CO)[C@@H](O)[C@H](O)[C@H]2O)[C@H](O)[C@@H](O)[C@@H]1O | 37.4% [at 57.1 µM] (inactive) | –
38 | COc1ccc(-c2ccn(CC[C@](C)(C(=O)NO)S(C)(=O)=O)c(=O)c2)c(F)c1 | -18.5% (inactive) | –
39 | CC(=O)OC[C@@]12C(=O)C[C@@H](C)[C@]3(C[C@@H](c4ccoc4)OC3=O)[C@H]1CC[C@H](OC(C)=O)[C@]21CO1 | -22.8% [at 57.1 µM] (inactive) | –
40 | CC(=O)OC1C(CO)OC(O[C@H]2[C@H](OC(=O)[C@]34CCC(C)(C)C[C@H]3C3=CCC5[C@@]6(C)CC[C@H](O[C@@H]7O[C@H](C(=O)O)[C@@H](O)[C@H](O[C@@H]8OC[C@@H](O)[C@H](O)[C@H]8O)[C@H]7O[C@@H]7O[C@H](CO)[C@H](O)[C@H](O)[C@H]7O)[C@@](C)(C=O)C6CC[C@@]5(C)[C@]3(C)C[C@H]4O)O[C@H](C)[C@H](OC3OC(C)C(OC4OCC(O)C(O)C4O)C(O)C3O)[C@@H]2O)C(O)C1O (stereo not given in full) | 21.3% [at 19.1 µM] (inactive) | –
